Source: PubChem BioAssay AID1942 (Johns Hopkins Ion Channel Center, 2009)
Screen size: about 2,400 compounds; about 580 (24%) were called active. A selection follows. Values without a mark were called inactive.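 Rule for the calls: active = activity change at or above the mean plus 3 SD of buffer wells without dofetilide, per plate; inactive = the rest.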

biological target: Potassium voltage-gated channel subfamily KQT member 2 (Rattus norvegicus) (UniProt O88943); assay: KCNQ2 potentiation in CHO cells – cell-based, FluxOR thallium flux, counter-screen for hERG block protector project, confirmation (AID 1942); conditions: FluxOR thallium flux fluorescence, at 10 µM, hits give high values;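 note: normalized value minus buffer-control mean plus three SD of buffer wells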
Sequence (O88943 whole entry, looked up): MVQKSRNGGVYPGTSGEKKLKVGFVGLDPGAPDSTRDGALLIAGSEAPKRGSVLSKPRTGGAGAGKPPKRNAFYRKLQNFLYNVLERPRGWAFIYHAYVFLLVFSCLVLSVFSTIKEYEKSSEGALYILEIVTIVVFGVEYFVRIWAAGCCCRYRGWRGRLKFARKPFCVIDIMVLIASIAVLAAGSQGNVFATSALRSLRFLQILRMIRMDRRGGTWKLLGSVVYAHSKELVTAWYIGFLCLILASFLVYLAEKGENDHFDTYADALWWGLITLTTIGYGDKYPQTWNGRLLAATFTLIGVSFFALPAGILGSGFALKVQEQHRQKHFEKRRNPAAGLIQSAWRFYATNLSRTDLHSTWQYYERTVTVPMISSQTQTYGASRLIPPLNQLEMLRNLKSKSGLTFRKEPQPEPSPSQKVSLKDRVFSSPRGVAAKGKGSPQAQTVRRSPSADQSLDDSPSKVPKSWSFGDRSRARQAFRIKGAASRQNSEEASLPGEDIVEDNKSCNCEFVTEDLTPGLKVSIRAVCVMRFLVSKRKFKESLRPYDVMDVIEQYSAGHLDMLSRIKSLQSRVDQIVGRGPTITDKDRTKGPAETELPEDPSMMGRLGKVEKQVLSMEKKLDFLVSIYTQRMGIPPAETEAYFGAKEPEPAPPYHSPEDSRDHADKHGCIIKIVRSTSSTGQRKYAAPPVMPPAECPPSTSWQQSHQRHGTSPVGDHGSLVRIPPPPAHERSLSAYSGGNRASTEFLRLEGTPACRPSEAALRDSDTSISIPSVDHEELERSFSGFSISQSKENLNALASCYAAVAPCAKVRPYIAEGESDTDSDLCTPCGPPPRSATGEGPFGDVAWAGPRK

Structure (SMILES) | activity change, less the hit threshold
O=C(/C=C/Nc1ccc(F)cc1)c1ccco1 | -17.3%
CCC(C)c1ccccc1NC(=O)c1[nH]c(C)c(C(C)=O)c1C (configuration not stated) | -22.3%
N#CCCn1cc(/C=N/NC(=O)c2ccncc2)c(-c2ccc(F)cc2)n1 | -4.3%
O=C(CC1NCCNC1=O)Nc1ccc([N+](=O)[O-])cc1 (configuration not stated) | -27.7%
S=c1[nH]cnc2scc(-c3ccc(Cl)cc3)c12 | 18.2% (active)
C/C(Nc1cccc(F)c1)=C(/C#N)C(N)=O | -14.7%
O=C(NC(=S)NC1CCCc2ccccc21)c1ccco1 (configuration not stated) | 7% (active)
Cc1onc(-c2ccccc2)c1C(=O)NC(=S)Nc1sc2c(c1C#N)CCC(C)C2 (configuration not stated) | -3.3%
CCOc1cc(Br)c(C(=O)O)cc1OC | -13.8%
Cc1cccc(N(C(=O)c2csnn2)C(C(=O)NCc2ccccc2)c2ccncc2)c1 (configuration not stated) | -10.4%
COc1cccc(OC)c1C(=O)NC(=S)N1CCN(c2ccc(C(F)(F)F)cc2[N+](=O)[O-])CC1 | -33.8%
CC12CCC(C(=O)OC3CCCCC3)(OC1=O)C2(C)C (configuration not stated) | -26.6%
Cc1nnc2c(SC(C)C)nc3ccccc3n12 | -19.3%
CN(CC(=O)Nc1ccc(Cl)cc1)C(=O)c1cccc(S(=O)(=O)NCc2ccccc2)c1 | -17.3%
O=c1c(-c2cccc3ccccc23)[n+]([O-])c2ccccc2n1O | 5.6% (active)
COc1ccc(C(=O)NC(=S)N2CCC(C)CC2)cc1 | -13.2%
Cc1ccc(NC(=S)NC(=O)c2ccc(-c3ccccc3)cc2)cc1 | -11%
CN(C)S(=O)(=O)c1cc(NC2CC(=O)N(c3ccc(F)cc3)C2=O)ccc1Cl (configuration not stated) | -7.3%
O=C(NC(=S)N1CCN(C/C=C/c2ccccc2)CC1)c1ccc(Cl)nc1 | 7.4% (active)
O=C(CC1NC(=O)NC1=O)Nc1ccccc1 (configuration not stated) | -21.4%
CC(NC(=O)CCCn1cc([N+](=O)[O-])cn1)c1ccccc1 (configuration not stated) | -27%
Cc1ccc(/C=C/C(=O)c2ccccc(=O)c2O)c(C)c1 | 40.1% (active)
Cc1cccc(/C=N/n2c(COc3ccccc3)n[nH]c2=S)c1 | -13.8%
O=C(O)c1ccccc1P(=O)(c1ccccc1)c1ccccc1 | -16.8%
CCc1ccc2nc(NC(=O)c3cc(C)on3)sc2c1 | -6.5%
CCCN1CCC(NC(=O)CC2C(=O)NCCN2Cc2cccc(OC)c2)CC1 (configuration not stated) | -17.9%
CCOc1ccc(S(=O)(=O)N2CCN(Cc3ccc4c(c3)OCO4)CC2)cc1C | -28.7%
